Here are results for 40 compounds from PubChem BioAssay AID1347145 (National Center for Advancing Translational Sciences (NCATS), 2019).

Records with an inconclusive call do not appear. A number with no mark means an inactive call. Calls of active or inactive are those of the source. Calls come from the whole dose curve; as a rule, active = well fitted inhibition curve with a large enough effect; inconclusive = small, poorly fitted or top-dose-only effect; inactive = no such curve, though single readings can be large or run the other way.
Potency is the fitted concentration of half-maximal effect.

The target in this test is N-terminal Xaa-Pro-Lys N-methyltransferase 1 (Homo sapiens) (UniProt Q9BV86). The test can be described thus: qHTS Assay for Inhibitors of N-terminal methyltransferase 1 (NTMT1): MTaseGlo Assay Confirmatory Screen, Round 1. The settings on record: Recombinant NTMT1, MTase-Glo SAH luminescence; series mostly up to 57.1 µM; activity change, negative = inhibition: at the top concentration. From the text: Assay Submitter (PI): Rong Huang Ph.D, Purdue University, West Lafayette, IN 47907 The N-terminal methytransferase 1 is the first methyltransferase that methylates protein alpha-N-amines and plays an important role in regulating cell mitosis, chromatin interactions and DNA repair. It is observed to be over-expressed in various cancer patient tissues like malignant melanoma and colorectal cancer tissues. Knockdown of NTMT1 in cancer cells causes cell mitotic defects and enhances sensitivity to DNA damaging chemotherapeutics. […] These critical cellular processes in which NTMT1 is implicated, coupled with emerging links to cellular dysfunction, strengthen the inference that NTMT1 is a compelling novel anticancer target. Progress have been made in understanding the molecular properties of NTMT1 and the biological consequences of protein alpha-N-terminal methylation, but there are no specific small molecule probes available for NTMT1 to fully characterize its MTase activity. To address this unmet need, a panel of assay is created and established to enable quantitative high-throughput screening (qHTS) for novel, potent, and selective small molecule NTMT1 inhibitors. Two orthogonal qHTS that use different reagents (ThioGlo vs. MTaseGlo) are developed for primary robotic screening against the NCATS chemical library of more than 400,000 small molecules. Identified inhibitors are reacquired, validated, and further characterized. MTaseGlo Assay is a luminescence screen that measure the activity of methyltransferases based on the reaction product S-adenosyl homocysteine (SAH). The substrate SAM is converted to SAH upon enzyme activation. MTase-Glo reagent and detection solution convert SAH to ATP and measure the light from the luciferase reaction. […] Early Translation Branch (ETB) National Center for Advancing Translational Sciences (NCATS) National Institute of Health (NIH)
Chain of N-terminal Xaa-Pro-Lys N-methyltransferase 1 (Homo sapiens) (Q9BV86 whole entry, looked up): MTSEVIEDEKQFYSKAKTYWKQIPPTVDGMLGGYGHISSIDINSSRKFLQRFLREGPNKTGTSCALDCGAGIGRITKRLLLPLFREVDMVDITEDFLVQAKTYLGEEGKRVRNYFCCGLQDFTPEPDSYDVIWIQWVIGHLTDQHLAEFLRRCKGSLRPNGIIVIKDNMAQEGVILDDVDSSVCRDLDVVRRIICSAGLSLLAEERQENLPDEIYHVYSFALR
Materials: NTMT1 enzyme, substrate SPKRIA, control peptide RCC1-6 is provided by the Huang laboratory. MTaseGlo Assay: In brief, 3 µL of enzyme mixture (final concentrations of 125 nM and 100 µM for NTMT1 and SAM, respectively) into all wells of a 1,536-well solid-bottom white plate (Greiner Bio One, Monroe, NC). 23 nL of DMSO or Ac-RCC1-10 (final concentration range 234 nM to 143 microM) was transferred via Wako Pin-tool (Wako Automation, Richmond, VA) and incubated (RT) for ~15 minutes. Next, 1 µL of substrate (final concentration 1 µM) or buffer was dispensed, and the reaction proceeded for 30 minutes (RT, protected from light) followed by a 1 microL addition of [5X] MTase-Glo Reagent(R). Samples were incubated (RT, protected from light) for 30 minutes to allow for SAH to be converted to ADP, followed by a 5 microL addition of [1X] MTase-Glo Detection Solution(R) to allow for ADP to be converted to ATP, which was then detected with a luciferase reaction. Samples were centrifuged for 15 seconds at 1,000 RPM's, followed by a RT incubation for 30 minutes. Plates were then read using Luminescence optics on a ViewLux detector. Data were normalized to no-enzyme (0% activity) and no-inhibitor (DMSO; 100%) controls, and the resulting percent inhibition data were fitted to a 4-parameter Hill equation using Graphpad Prism.
In general terms: Quantitative high-throughput screening tests each substance at several concentrations.
For `OC[C@H]1O[C@@H](n2cnc3c(N[C@H]4C[C@H]5CC[C@@H]4C5)ncnc32)[C@H](O)[C@@H]1O`, the “activity change, negative = inhibition” value was 5.14%.

In the case of `CSc1nc(N)c2ncn([C@@H]3O[C@H](COP(=O)(O)OP(=O)(O)OP(=O)(O)O)[C@@H](O)[C@H]3O)c2n1`, the “activity change, negative = inhibition” value is 3.54%.

For `C/C(=C\CNc1ncnc2c1ncn2[C@@H]1O[C@@H](CO)[C@@H](O)[C@H]1O)CO`, the “activity change, negative = inhibition” value is 2.96%.

As for `CNc1ncnc2c1ncn2[C@H]1C[C@H](O)[C@@H](CO)O1`, the “activity change, negative = inhibition” value was 7.11%.

With `COc1cc2c(NC3CCN(C)CC3)cc(N3CCCCN(C)CC3)cc2cc1OCCOCCN(C)C`, the “activity change, negative = inhibition” value was -12%.

Regarding `CCNC(=O)[C@H]1O[C@H](n2cnc3c(N)nc(NCCc4ccc(CCC(=O)O)cc4)nc32)[C@@H](O)[C@@H]1O`, the “activity change, negative = inhibition” value was -19%.

Turning to `COc1cc2c(NC3CCN(C)CC3)nc(N3CCCN(C)CC3)nc2cc1OCC1CCNCC1`, the “activity change, negative = inhibition” value was -20.9%.

With `Nc1ncnc2c1nc(Cl)n2[C@@H]1O[C@H](CO)[C@@H](O)[C@@H]1O`, the “activity change, negative = inhibition” value is 4.43%.

In the case of `OC[C@H]1O[C@@H](n2cnc3cncnc32)[C@H](O)[C@@H]1O`, the Potency is 13.7 µM (active).

For `Nc1ncnc2c1nc(N1CCCCC1)n2[C@@H]1O[C@@H]2COP(=O)(O)O[C@H]2[C@H]1O`, the “activity change, negative = inhibition” value is 19.7%.

With `Nc1ncnc2c1ncn2[C@@H]1O[C@@H](CO)[C@H](O)[C@H]1O`, the “activity change, negative = inhibition” value was -5.73%.

With `COCCCCOc1cc2nc(N3CCCN(C)CC3)nc(NC3CCN(C)CC3)c2cc1OC`, the “activity change, negative = inhibition” value is -10%.

With `COc1cc2nc(N3CCN(C)CC3)nc(NC3CCN(Cc4ccccc4)CC3)c2cc1OC`, the “activity change, negative = inhibition” value is -7.39%.

For the compound `COc1cc2nc(N3CCCN(C)CC3)nc(NC3CCOCC3)c2cc1OC`, the “activity change, negative = inhibition” value is 10.6%.

Consider `Nc1ncnc2c1ncn2[C@@H]1O[C@H](COP(=O)(O)OP(=O)(O)OP(=O)(O)OP(=O)(O)OC[C@@H]2O[C@H](n3cnc4c(N)ncnc43)[C@@H](O)[C@H]2O)[C@@H](O)[C@H]1O`, for which the “activity change, negative = inhibition” value is 1000%.

Consider `Nc1ncnc2c1ncn2[C@@H]1O[C@H](CO)C[C@@H]1O`, for which the “activity change, negative = inhibition” value was -8.62%.

For the compound `Nc1ncnc2c1ncn2[C@@H]1O[C@H](CO)C(O)[C@H]1O` (stereo not given in full), the “activity change, negative = inhibition” value was 89.3%.

Take `CSc1ncnc2c1ncn2C1OC(CO)C(O)C1O` (stereo not given): the Potency was 30.6 µM (active).

`Nc1nc(Cl)nc2c1ncn2[C@H]1C[C@H](O)[C@@H](CO)O1`: the Potency result is “inactive”.

As for `Nc1ncnc2c1ncn2[C@H]1O[C@@H](CSCC[C@@H](N)C(=O)O)[C@H](O)[C@@H]1O`, the “activity change, negative = inhibition” value was 481%.

Take `COc1cc2nc(N3CCCN(C)CC3)nc(NC(C)C)c2cc1OC`: the “activity change, negative = inhibition” value was -0.0463%.

On to `O=c1[nH]cnc2c1ncn2[C@@H]1O[C@H](CO)[C@@H](O)[C@H]1O`, for which the Potency entry was “inactive”.

Take `Nc1ncnc2c1ncn2[C@@H]1O[C@H](COP(=O)(O)OP(=O)(O)OP(=O)(O)O)[C@@H](O)[C@H]1O`: the “activity change, negative = inhibition” value was 2.53%.

As for `COc1cc2nc(NCCN(C)C)nc(NC3CC3)c2cc1OC`, the “activity change, negative = inhibition” value is -6.53%.

`CC[C@H](C)n1cc(C)c2c(C(=O)NCc3c(C)cc(C)[nH]c3=O)cc(-c3ccc(N4CCNCC4)nc3)cc21`: the “activity change, negative = inhibition” value is 7.61%.

As for `COc1cc2c(NC3CCN(C)CC3)nc(N3CCCN(C)CC3)nc2cc1OCCN(C)CCN(C)C`, the “activity change, negative = inhibition” value is -16.7%.

Take `COc1cc2c(NC3CCN(C)CC3)nc(N3CCCN(C)CC3)nc2cc1OCCCCCN(C)C`: the “activity change, negative = inhibition” value is -10.4%.

Turning to `CC(C)(COP(=O)(O)OP(=O)(O)OC[C@H]1O[C@@H](n2cnc3c(N)ncnc32)[C@H](O)[C@@H]1OP(=O)(O)O)[C@H](O)C(=O)NCCC(=O)NCCS`, the “activity change, negative = inhibition” value was 34%.

Turning to `Cc1cc(C)c(CNC(=O)c2cc(-c3ccc(CN4CCOCC4)cc3)cc3c2cnn3C2CCCC2)c(=O)[nH]1`, the “activity change, negative = inhibition” value is -3.08%.

In the case of `COc1cc2c(NC3CCN(C)CC3)nc(N3CCN(C)CC3)nc2cc1OCCOCCN(C)C`, the “activity change, negative = inhibition” value was -10.4%.

With `Nc1nc(Nc2ccccc2)nc2c1ncn2[C@@H]1O[C@@H](CO)[C@H](O)[C@H]1O`, the “activity change, negative = inhibition” value was 2.31%.

For the compound `Nc1ncnc2c1[nH]c(=S)n2C1OC(CO)C(O)C1O` (stereo not given), the “activity change, negative = inhibition” value was 0.076%.

Turning to `CSCC1OC(n2cnc3c(N)ncnc32)C(O)C1O` (stereo not given), the “activity change, negative = inhibition” value was -5.25%.

With `Nc1nc(=S)c2ncn([C@@H]3O[C@H](CO)[C@@H](O)[C@H]3O)c2[nH]1`, the “activity change, negative = inhibition” value is -3.46%.

Take `CO[C@@H]1[C@@H]2OP(=O)(O)OC[C@H]2O[C@H]1n1c(Sc2ccc(Cl)cc2)nc2c(N)ncnc21`: the “activity change, negative = inhibition” value is -3.23%.

Regarding `COc1cc2c(NC3CCN(C(C)C)CC3)nc(N3CCCN(C(C)C)CC3)nc2cc1OCCOCCN(C)C`, the “activity change, negative = inhibition” value was -16.3%.

`COc1cc2nc(N3CC[C@H](N(C)C)C3)nc(NC3CC3)c2cc1OC`: the “activity change, negative = inhibition” value is 3.23%.

`Nc1ncnc2c1ncn2C1CC(O)C(CO)O1` (stereo not given): the “activity change, negative = inhibition” value is 25.8%.

For `O=c1[nH]cnc2c1ncn2C1O[C@H](CO)[C@@H](O)[C@H]1O` (stereo not given in full), the “activity change, negative = inhibition” value was 6.52%.

`CNc1ncnc2c1ncn2[C@@H]1O[C@H](CO)C(O)[C@H]1O` (stereo not given in full): the “activity change, negative = inhibition” value is 215%.
